Our source for the binding signal values is article PMC10668032, “Altered binding affinity of SIX1-Q177R correlates with enhanced WNT5A and WNT pathway effector expression in Wilms tumor”.

Whole data set: some 33,000 sequences, median “e-score” near -0.053, cut for the highest 2% near 0.38. The entries come from a sample that favours the highest values as a whole.

The target of the test is T1, SIX1 homeodomain (reference allele) (human, UniProt Q15475 108-198).
T1 sequence: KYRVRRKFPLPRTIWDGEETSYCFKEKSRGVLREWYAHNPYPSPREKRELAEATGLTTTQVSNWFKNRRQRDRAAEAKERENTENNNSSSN
Briefly: universal protein binding microarray; Universal all-10-mer PBM (8x60K, AMADID 030236), 300 nM GST-tagged protein, Alexa Fluor 488 anti-GST; buffer, salt, pH and temperature not stated (as in Berger); high values mean tight binding. The conditions noted are these: protein: ivt; tags: N-terminal GST; dsDNA, one strand shown. The gist of the method:
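Duplicate protein binding microarrays (universal 'all 10-mer', 8×60K format) were incubated with GST-tagged homeodomains at 300 nM final concentration. Binding was quantified as 8-mer E-scores with the Universal PBM Analysis Suite.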
With GACCGATA, the binding signal amounted to 0.352 ± 0.0178 E-score. Turning to GATTAATA, the binding signal was found to be 0.301 ± 0.0732 E-score. On to CGCGTATC, for which the binding signal turned out to be 0.424 ± 0.00815 E-score. Regarding ACCGATAG, the binding signal stood at 0.352 ± 0.018 E-score. For the sequence GGATAAAA, the binding signal came to 0.166 ± 0.106 E-score. Regarding ATATCGAC, the binding signal came out at 0.379 ± 0.00832 E-score.

Regarding ACTATACC, the binding signal was determined as 0.294 ± 0.0358 E-score. As for AGAGATCG, the binding signal turned out to be 0.25548 ± 0.000134 E-score. Then CAATACGA, with 0.207 ± 0.026 E-score; and ATATACTA, with 0.256 ± 0.0638 E-score; and CATATGGG, with 0.179 ± 0.0474 E-score. To AATCGGGG belongs 0.181 ± 0.117 E-score; to ACTCCATC, 0.162 ± 0.00629 E-score. Take AACGTATC: the binding signal came to 0.385 ± 0.067 E-score. As for CGACAGAA, the binding signal is 0.153 ± 0.115 E-score. Turning to CATACATG, the binding signal came to 0.154 ± 0.0235 E-score.

As to AAATATCT, the binding signal was found to be 0.157 ± 0.0748 E-score. ACGATCAT: the binding signal was determined as 0.186 ± 0.0246 E-score. AGGATACG: the binding signal turned out to be 0.386 ± 0.0183 E-score. Take AAGATCCC: the binding signal was 0.243 ± 0.0194 E-score. With ACGATCGG, the binding signal came out at 0.169 ± 0.0263 E-score. Take ATCCAGGG: the binding signal came out at 0.236 ± 0.0104 E-score. Turning to GATAAGGA, the binding signal amounted to 0.183 ± 0.0109 E-score. Regarding GCATCATA, the binding signal was found to be 0.183 ± 0.0507 E-score. For the sequence TACCCGCA, the binding signal came out at 0.161 ± 0.0756 E-score. In the case of GGTGTCGA, the binding signal was 0.408 ± 0.0576 E-score. Turning to GAAGATAC, the binding signal worked out at 0.354 ± 0.0356 E-score. For CTTAATAC, the binding signal worked out at 0.281 ± 0.0535 E-score.

As for CCCATGGG, the binding signal is 0.152 ± 0.0229 E-score. For the sequence AGTATCAA, the binding signal was 0.444 ± 0.0435 E-score. Then GGATAGGA, with 0.28 ± 0.0103 E-score. In the case of ATCGTCAT, the binding signal is 0.22 ± 0.00839 E-score. Regarding GAGGACAC, the binding signal is 0.222 ± 0.0132 E-score. Turning to CCGGATTA, the binding signal turned out to be 0.351 ± 0.0231 E-score. Regarding ATAGAATA, the binding signal was determined as 0.162 ± 0.00811 E-score. Then TACGTATA, with 0.272 ± 0.0445 E-score; and AGATCGGC, with 0.216 ± 0.0174 E-score; and GACTATAC, with 0.237 ± 0.00521 E-score. In the case of ATCTCTCA, the binding signal was determined as 0.252 ± 0.0252 E-score. As for ATCAAGCG, the binding signal is 0.228 ± 0.0527 E-score.

As to CGGTATAG, the binding signal is 0.216 ± 0.0268 E-score. Regarding ATAGGGAT, the binding signal is 0.395 ± 0.00975 E-score. With CTATCTGA, the binding signal is 0.231 ± 0.0348 E-score.

As for ACCATATC, the binding signal was determined as 0.418 ± 0.00875 E-score. Regarding GATCCACA, the binding signal stood at 0.335 ± 0.0765 E-score.

With ATCGCTGA, the binding signal was determined as 0.226 ± 0.0497 E-score. Take ATATCCGA: the binding signal is 0.429 ± 0.0108 E-score. As for GTATCCTA, the binding signal amounted to 0.409 ± 0.00666 E-score. CGTATTAC: the binding signal was 0.26 ± 0.0203 E-score. As to GATAGGGC, the binding signal stood at 0.285 ± 0.0546 E-score. Then CTATGATC, with 0.302 ± 0.0116 E-score; and AAGCGATC, with 0.239 ± 0.00546 E-score; and CCATATGC, with 0.159 ± 0.0297 E-score. Turning to CTCCGGTA, the binding signal amounted to 0.244 ± 0.0299 E-score. Regarding ACACCCGC, the binding signal was determined as 0.27 ± 0.0197 E-score.

Turning to GGAGATCC, the binding signal turned out to be 0.374 ± 0.0453 E-score. For the sequence ACACCCGG, the binding signal was 0.344 ± 0.043 E-score. As to GATAGGCC, the binding signal came to 0.209 ± 0.0213 E-score. Consider TATACGCA, for which the binding signal amounted to 0.304 ± 0.0184 E-score. With CTAAGATC, the binding signal is 0.207 ± 0.011 E-score. To ACGATACA belongs 0.3689 ± 0.00151 E-score; to CGGCGATC, 0.302 ± 0.0621 E-score; to GGTGTACA, 0.306 ± 0.0258 E-score. To ATCCCCCA belongs 0.392 ± 0.0226 E-score; to GGAGATCA, 0.386 ± 0.0139 E-score; to CAACTATC, 0.168 ± 0.0786 E-score.

Consider AAGATACC, for which the binding signal turned out to be 0.426 ± 0.0219 E-score. Take AAGGGATA: the binding signal stood at 0.37 ± 0.0084 E-score. For the sequence CCGCGATA, the binding signal came out at 0.4109 ± 0.00278 E-score. For AGCCGGAT, the binding signal came to 0.382 ± 0.0208 E-score. Regarding ATCGCCGA, the binding signal was found to be 0.19 ± 0.0306 E-score. Turning to CAGGATAC, the binding signal came to 0.365 ± 0.0177 E-score.

On to TATCCGCA, for which the binding signal was 0.4006 ± 0.00313 E-score. For the sequence AGATAGCC, the binding signal was found to be 0.247 ± 0.0195 E-score. Then ACTATCGC, with 0.2364 ± 0.00196 E-score; and ATCCTCGG, with 0.23 ± 0.0328 E-score; and GGATCGCC, with 0.342 ± 0.0494 E-score.

For TATGCGGA, the binding signal worked out at 0.284 ± 0.018 E-score. With ACTGGTAT, the binding signal turned out to be 0.386 ± 0.034 E-score.

Consider TATCGTAA, for which the binding signal came out at 0.296 ± 0.0233 E-score.

In the case of ACCATCTA, the binding signal is 0.159 ± 0.0813 E-score.

AGAACACC: the binding signal is 0.179 ± 0.0208 E-score. Regarding AACGGGTA, the binding signal was found to be 0.159 ± 0.0738 E-score. Regarding CCCCTATA, the binding signal is 0.198 ± 0.0352 E-score. On to GTATAAAA, for which the binding signal came out at 0.246 ± 0.0491 E-score. On to TATCTCGA, for which the binding signal is 0.248 ± 0.0332 E-score.
